Test results taken from PubChem BioAssay (NCI).
This is part of a sample that, as a whole, favours compounds with a hit. Of some 83,000 tested, about 20% had one in any assay.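 Values shown are percent growth following 48 h exposure of cells in 96-well plates to a single concentration of compound; below 10 was considered active.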 The source made the active and inactive calls.

The molecules below were run on RXF 393 renal (assay: NCI-60 one-dose screen, 48 h (100 = growth as untreated, 0 = no growth, -100 = all killed)). Conditions: 10 µM.

| Compound | growth |
| --- | --- |
| CCc1ccc(-c2ccc(-n3nc(C)c4c(N)nc(Cc5ccccc5)nc43)cc2)cc1 | 75.7% (inactive) |
| O=[N+]([O-])c1ccc2ncccc2c1Cl | 91.2% (inactive) |
| Cc1ccc(-n2nnnc2N)c(C)c1 | 143% (inactive) |
| Oc1ccc(-c2[nH]c3ccccc3c2-c2nc3ccccc3o2)cc1 | 91.6% (inactive) |
| CCc1ccc(C2=NN(c3ccc(S(C)(=O)=O)cc3)C(=O)CC2)cc1 | 27.4% (inactive) |
| COc1ccc(-c2nn(-c3cccc(Cl)c3)cc2-c2c(C#N)c(=O)n3[nH]c(-c4ccc(C)cc4)nc3c2C#N)cc1 | 28.2% (inactive) |
| O=C1c2ccccc2C(=O)c2c1ccc(C(Br)Br)c2[N+](=O)[O-] | 48.6% (inactive) |
| CCOC(=O)CC(S(=O)(=O)c1ccccc1)S(=O)(=O)c1ccccc1 | 57.5% (inactive) |
| CC(=O)Nc1ccc(S(=O)(=O)c2ccnc3cc(Cl)ccc23)cc1 | 66.7% (inactive) |
| O=C(Nc1cc([N+](=O)[O-])c2[nH]c(=O)c3ccccc3c2c1)C(F)(F)F | 76.7% (inactive) |
| COc1cc2c(cc1NC(=O)C(F)(F)F)-c1ccc(NC(=O)C(F)(F)F)cc1C2 | 35.7% (inactive) |
| COc1ccc(/C(C#N)=C/c2cccc(OC)c2OC)cc1 | 85.7% (inactive) |
| C/C(=C/CCC(C)[C@@H]1CC[C@]2(C)C3=C(CC[C@@]12C)[C@@]1(C)CCC(=O)C(C)(C)[C@@H]1CC3)C(=O)O (stereo not given in full) | -90.2% (active) |
| N#CC1=CC2CN(Cc3ccccc3)C1C1C(=O)N(c3ccccc3)C(=O)C21 (stereo not given) | 103% (inactive) |
| COC(=O)C1OC1c1cc([N+](=O)[O-])ccc1OC (stereo not given) | 99.8% (inactive) |
| O=c1cn[nH]c2ccc(Br)cc12 | 95.3% (inactive) |
| COc1cc(CNC(=O)C2CSC3(C)c4ccccc4C(=O)N23)cc(OC)c1OC (stereo not given) | 98.7% (inactive) |
| O=C1/C=C/[C@@H](O)[C@@H]2C[C@@H](O)C[C@H]2/C=C/CCC[C@H](C(F)(F)F)O1 | -28.8% (active) |
| O=C1CCn2c1c(O)c1ccccc1c2=O | 111% (inactive) |
| COc1ccc(/C(=N\N)C(=O)c2ccccc2)cc1 (tested in a mixture with another compound) | 96.9% (inactive) |

| Compound | growth |
| --- | --- |
| O=C(CCl)Nc1ccc(Cc2ccc(NC(=O)CCl)cc2)cc1 | -50.7% (active) |
| CCOC(=O)C1=CSC2=NC3=C(CCC/C3=C\c3cc(OC)c(OC)c(OC)c3)C(c3cc(OC)c(OC)c(OC)c3)N12 (stereo not given) | 32.7% (inactive) |
| C=CCSC(CC)(CC)C(=O)NC | 107% (inactive) |
| CCN(CCCNc1cc2c(c(N)c1S(=O)(=O)O)C(=O)c1ccccc1C2=O)c1ccccc1 | 108% (inactive) |
| Cc1ccc(S(=O)(=O)N/N=C2\CCCc3ccccc32)cc1 | 103% (inactive) |
| COc1cc(-c2nn(-c3cccc(NC(=O)CCNc4ccc(N5CCOCC5)cc4)c3)cc2-c2ccncc2)ccc1Cl | 20.9% (inactive) |
| COc1cc2c(cc1NC(=O)C(Cl)Cl)-c1ccc(NC(=O)C(Cl)Cl)cc1C2 | -59.2% (active) |
| OCC1OC2C(NC(=S)N2c2ccccc2)C(O)C1O (stereo not given) | 108% (inactive) |
| Cc1cc(O)ccc1C1=NN(c2ccc(S(C)(=O)=O)cc2)C(=O)CC1 | 81.2% (inactive) |
| Cc1c(Cl)cccc1NC(=O)CN1CCOCC1 | 117% (inactive) |
| O=C1c2ccccc2C(=O)c2c1ccc(C(Br)Br)c2Cl | 36.2% (inactive) |
| CC[C@@H](C(=O)[C@@H](C)[C@@H](O)[C@H](C)[C@@H]1O[C@@H]([C@@H](CC)C(=O)N(CC)CC)CC[C@@H]1C)C1O[C@]2(C=CC(=O)[C@]3(CC[C@@](C)([C@H]4CC[C@](O)(CC)[C@H](C)O4)O3)O2)[C@H](C)C[C@@H]1C (stereo not given in full) | 28.2% (inactive) |
| COc1cc(C(=O)n2nc(-c3cc(OC)c(OC)c(OC)c3)nc2N)cc(OC)c1OC | 114% (inactive) |
| COc1ccc(C(=O)N2C=Cc3ccccc3C2C#N)cc1 (stereo not given) | 90% (inactive) |
| COc1ccc(-c2nn(-c3cccc(Cl)c3)cc2-c2cc(-c3ccccc3)[nH]c(=O)c2C#N)cc1 | -25.6% (active) |
| CCOC(=O)C1C(C(=O)OCC)C2C(=O)C3C(C(=O)OCC)C(C(=O)OCC)C3C(=O)C12 (stereo not given) | 112% (inactive) |
| CC1=CC2C(C(O)CC3(C)C2CC(C)C32OCOC23COCO3)C2(C)C/C(=C/O)C(=O)C=C12 (stereo not given) | 26.1% (inactive) |
| CCN(CC)CCOc1cccc2c1C(=O)c1ccccc1C2=O | 79.9% (inactive) |
| Cc1c2cnccc2c(C)c2c1oc1ccccc12 | 71.5% (inactive) |
| O=C(Nc1ccc(NS(=O)(=O)c2ccc(F)cc2)cc1)C12CC3CC(CC(C3)C1)C2 | 105% (inactive) |

What follows are molecules tested on SF-268 CNS in the same assay as above. Conditions: 10 µM.

| Compound | growth |
| --- | --- |
| CCc1ccc(-c2ccc(-n3nc(C)c4c(N)nc(Cc5ccccc5)nc43)cc2)cc1 | 66.1% (inactive) |
| O=[N+]([O-])c1ccc2ncccc2c1Cl | 38.9% (inactive) |
| Cc1ccc(-n2nnnc2N)c(C)c1 | 114% (inactive) |
| Oc1ccc(-c2[nH]c3ccccc3c2-c2nc3ccccc3o2)cc1 | 69.8% (inactive) |
| CCc1ccc(C2=NN(c3ccc(S(C)(=O)=O)cc3)C(=O)CC2)cc1 | 42.8% (inactive) |
| COc1ccc(-c2nn(-c3cccc(Cl)c3)cc2-c2c(C#N)c(=O)n3[nH]c(-c4ccc(C)cc4)nc3c2C#N)cc1 | 35.8% (inactive) |
| O=C1c2ccccc2C(=O)c2c1ccc(C(Br)Br)c2[N+](=O)[O-] | 19.1% (inactive) |
| CCOC(=O)CC(S(=O)(=O)c1ccccc1)S(=O)(=O)c1ccccc1 | 101% (inactive) |
| CC(=O)Nc1ccc(S(=O)(=O)c2ccnc3cc(Cl)ccc23)cc1 | 82.8% (inactive) |
| O=C(Nc1cc([N+](=O)[O-])c2[nH]c(=O)c3ccccc3c2c1)C(F)(F)F | 86.7% (inactive) |
| COc1cc2c(cc1NC(=O)C(F)(F)F)-c1ccc(NC(=O)C(F)(F)F)cc1C2 | 90.1% (inactive) |
| COc1ccc(/C(C#N)=C/c2cccc(OC)c2OC)cc1 | 92.5% (inactive) |
| C/C(=C/CCC(C)[C@@H]1CC[C@]2(C)C3=C(CC[C@@]12C)[C@@]1(C)CCC(=O)C(C)(C)[C@@H]1CC3)C(=O)O (stereo not given in full) | -92.2% (active) |
| N#CC1=CC2CN(Cc3ccccc3)C1C1C(=O)N(c3ccccc3)C(=O)C21 (stereo not given) | 107% (inactive) |
| COC(=O)C1OC1c1cc([N+](=O)[O-])ccc1OC (stereo not given) | 102% (inactive) |
| O=c1cn[nH]c2ccc(Br)cc12 | 99.9% (inactive) |
| COc1cc(CNC(=O)C2CSC3(C)c4ccccc4C(=O)N23)cc(OC)c1OC (stereo not given) | 101% (inactive) |
| O=C1/C=C/[C@@H](O)[C@@H]2C[C@@H](O)C[C@H]2/C=C/CCC[C@H](C(F)(F)F)O1 | 17.9% (inactive) |
| O=C1CCn2c1c(O)c1ccccc1c2=O | 114% (inactive) |
| COc1ccc(/C(=N\N)C(=O)c2ccccc2)cc1 (tested in a mixture with another compound) | 96.2% (inactive) |

| Compound | growth |
| --- | --- |
| O=C(CCl)Nc1ccc(Cc2ccc(NC(=O)CCl)cc2)cc1 | 10.1% (inactive) |
| CCOC(=O)C1=CSC2=NC3=C(CCC/C3=C\c3cc(OC)c(OC)c(OC)c3)C(c3cc(OC)c(OC)c(OC)c3)N12 (stereo not given) | 33.3% (inactive) |
| C=CCSC(CC)(CC)C(=O)NC | 112% (inactive) |
| CCN(CCCNc1cc2c(c(N)c1S(=O)(=O)O)C(=O)c1ccccc1C2=O)c1ccccc1 | 109% (inactive) |
| Cc1ccc(S(=O)(=O)N/N=C2\CCCc3ccccc32)cc1 | 102% (inactive) |
| COc1cc(-c2nn(-c3cccc(NC(=O)CCNc4ccc(N5CCOCC5)cc4)c3)cc2-c2ccncc2)ccc1Cl | 31.8% (inactive) |
| COc1cc2c(cc1NC(=O)C(Cl)Cl)-c1ccc(NC(=O)C(Cl)Cl)cc1C2 | -31.2% (active) |
| OCC1OC2C(NC(=S)N2c2ccccc2)C(O)C1O (stereo not given) | 96.8% (inactive) |
| Cc1cc(O)ccc1C1=NN(c2ccc(S(C)(=O)=O)cc2)C(=O)CC1 | 80.3% (inactive) |
| Cc1c(Cl)cccc1NC(=O)CN1CCOCC1 | 97.1% (inactive) |
| O=C1c2ccccc2C(=O)c2c1ccc(C(Br)Br)c2Cl | -19.1% (active) |
| CC[C@@H](C(=O)[C@@H](C)[C@@H](O)[C@H](C)[C@@H]1O[C@@H]([C@@H](CC)C(=O)N(CC)CC)CC[C@@H]1C)C1O[C@]2(C=CC(=O)[C@]3(CC[C@@](C)([C@H]4CC[C@](O)(CC)[C@H](C)O4)O3)O2)[C@H](C)C[C@@H]1C (stereo not given in full) | 46.4% (inactive) |
| COc1cc(C(=O)n2nc(-c3cc(OC)c(OC)c(OC)c3)nc2N)cc(OC)c1OC | 93.4% (inactive) |
| COc1ccc(C(=O)N2C=Cc3ccccc3C2C#N)cc1 (stereo not given) | 99.9% (inactive) |
| COc1ccc(-c2nn(-c3cccc(Cl)c3)cc2-c2cc(-c3ccccc3)[nH]c(=O)c2C#N)cc1 | 34.8% (inactive) |
| CCOC(=O)C1C(C(=O)OCC)C2C(=O)C3C(C(=O)OCC)C(C(=O)OCC)C3C(=O)C12 (stereo not given) | 101% (inactive) |
| CC1=CC2C(C(O)CC3(C)C2CC(C)C32OCOC23COCO3)C2(C)C/C(=C/O)C(=O)C=C12 (stereo not given) | 24.8% (inactive) |
| CCN(CC)CCOc1cccc2c1C(=O)c1ccccc1C2=O | 94.2% (inactive) |
| Cc1c2cnccc2c(C)c2c1oc1ccccc12 | 73.8% (inactive) |
| O=C(Nc1ccc(NS(=O)(=O)c2ccc(F)cc2)cc1)C12CC3CC(CC(C3)C1)C2 | 97.4% (inactive) |
